The text below walks through data of PubChem BioAssay (EPA / NIEHS).

Molecules are shown by their SMILES. Results filed as inconclusive are left out. Activity calls are given as the source filed them. The calls were made as follows, unless noted: active = hit-call score of the fitted dose curve at least 0.9, where 1 is the maximum; inconclusive = response in the unintended direction; inactive = score below 0.9.

In assay [1] the target is Estrogen receptor beta (Homo sapiens) (UniProt Q92731). The experiment in a line: OT_ER_ERbERb_1440: Odyssey Thera (OT) 24-hour HEK293T Protein-Complementation Assay for Estrogen Receptor-beta/-beta Homodimer (AID 2283380).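 Also: fluorescence gain from ER beta LBD homodimer complementation read by laser scanning cytometry; scored as signal increase over DMSO baseline for both agonists and antagonists.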 The method, boiled down:
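Fluorescence increase, nuclear for agonists or whole-cell for antagonists, relative to DMSO vehicle, quantified by laser scanning cytometer after fixation and Draq5 staining. Readout from 24 h treatment of HEK293T cells carrying complementation-paired ER beta LBD (aa 310-547).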

Assay [2] addresses Bile acid receptor (Homo sapiens) (UniProt Q96RI1). The experiment in a line: OT_FXR_FXRSRC1_1440: Odyssey Thera (OT) 24-hour HEK293T Protein-Complementation Assay for Farnesoid X receptor/SRC-1 Co-activator (AID 2283384). An outline of the steps: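 Compounds are applied to human kidney HEK293T cells expressing bait and prey fused to reporter protein fragments; after 24 h, reconstituted reporter fluorescence is measured. Activity is fitted as signal gain over DMSO.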

For assay [3], the target named is Retinoic acid receptor RXR-alpha (Homo sapiens) (UniProt P19793). The experiment in a line: OT_NURR1_NURR1RXRa_0480: Odyssey Thera (OT) 8-hour HEK293T Protein Complementation Assay for Nurr1/retinoid X receptor (RXR) (AID 2283385). An outline of the steps:
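8 h compound exposure, HEK293T; Nurr1/RXRα fragment complementation; fluorescence intensity; positive fitting direction vs DMSO baseline.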

For assay [4], the target named is Estrogen receptor (Homo sapiens) (UniProt P03372). The experiment in a line: OT_ERa_GFPERaERE_0480: Odyssey Thera (OT) 8-hour HeLa Transcription Induction Assay for Estrogen Receptor (AID 2283381; active = hit-call score of the fitted dose curve at least 0.9, where 1 is the maximum; inactive = score below 0.9). The method, boiled down: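 Fluorescent reporter signal, imaged by microscopy and scored with image-analysis algorithms, was taken 8 h after chemical dosing of HeLa cells; activity was fitted upward relative to DMSO.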

The target is the same in assay [5]. Nature of the assay: OT_ERa_GFPERaERE_0120: Odyssey Thera (OT) 2-hour HeLa Transcription Induction Assay for Estrogen Receptor (AID 2283382). The method, boiled down: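 HeLa, 384-well, 2 h chemical exposure; GFP reporter induction (ERE), fluorescence microscopy; high content image analysis; positive fitting direction vs DMSO.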
Assay [6] concerns the target mouse Estrogen Receptor alpha (Era), Esr1 (gene 13982) (UniProt P19785). The experiment in a line: NVS_NR_mERa: NovaScreen (NVS) Nuclear Receptor Binding Assay for mouse Estrogen Receptor alpha (Era) (AID 2283378).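 Also: hit means loss of bound radioligand signal relative to DMSO.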 An outline of the steps: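 Cell-free radioligand competitive displacement binding, read by filter-based scintillation counting 18 h after dosing. Primary screen run in duplicate at 25 uM, actives retested in concentration series; loss of signal versus DMSO.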

Assay [7] addresses human Norepinephrine Transporter (NET), SLC6A2 (gene 6530) (UniProt P23975). Nature of the assay: NVS_TR_hNET: NovaScreen (NVS) Transporter Assay for human Norepinephrine Transporter (NET) (AID 2283377).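 Also: cell-free membrane protein extracted from CHO cells expressing human NET.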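 As to AC50: displacement of radioligand from human NET seen as loss of scintillation signal.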 An outline of the steps: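 Scintillation counts of filter-retained radioligand served as the readout, taken 1 h post-dosing in a cell-free CHO-derived system. Test chemicals ran first at 25 uM in duplicate; confirmed hits were retested across concentrations.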

The target in assay [8] is Bile acid receptor (Homo sapiens) (UniProt Q96RI1). Nature of the assay: OT_FXR_FXRSRC1_0480: Odyssey Thera (OT) 8-hour HEK293T Protein-Complementation Assay for Farnesoid X receptor/SRC-1 Co-activator (AID 2283383). The method, boiled down:
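Human kidney HEK293T cells carried FXR/SRC-1 fragment-complementation constructs. Compounds were added and incubated 8 h. Reporter reassembly upon receptor–co-activator interaction was then quantified by fluorescence, with curves fitted in the positive direction relative to DMSO.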

For assay [9], the target named is Agonist Androgen Response Element (ARE), AR (gene 367) (UniProt P10275). The experiment in a line: OT_AR_ARELUC_AG_1440: Odyssey Thera (OT) 24-hour CHO-K1 Luciferase Assay for Agonist Androgen Response Element (ARE) (AID 2283379). The method, boiled down:
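Agonist mode, 24 h exposure in CHO-K1 ARE-luciferase cells; values reflect luminescence induction over vehicle.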

Sequence of Estrogen receptor (Homo sapiens) (P03372 whole entry, looked up): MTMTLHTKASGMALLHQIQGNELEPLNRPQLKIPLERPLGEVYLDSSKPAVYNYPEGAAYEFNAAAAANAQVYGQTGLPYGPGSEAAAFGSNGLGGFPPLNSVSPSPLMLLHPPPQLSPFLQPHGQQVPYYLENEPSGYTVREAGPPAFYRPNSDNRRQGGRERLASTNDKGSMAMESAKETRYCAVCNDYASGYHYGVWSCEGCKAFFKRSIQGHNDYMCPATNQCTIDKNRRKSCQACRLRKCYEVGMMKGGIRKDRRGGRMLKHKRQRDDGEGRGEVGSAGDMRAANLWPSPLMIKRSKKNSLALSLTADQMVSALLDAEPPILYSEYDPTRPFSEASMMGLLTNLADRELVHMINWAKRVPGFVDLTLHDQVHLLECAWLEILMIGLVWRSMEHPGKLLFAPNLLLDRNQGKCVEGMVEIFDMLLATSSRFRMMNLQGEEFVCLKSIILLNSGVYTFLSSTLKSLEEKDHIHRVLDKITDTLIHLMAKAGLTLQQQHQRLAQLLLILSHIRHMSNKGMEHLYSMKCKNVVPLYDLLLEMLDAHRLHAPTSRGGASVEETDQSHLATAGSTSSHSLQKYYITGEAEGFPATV
Sequence of Estrogen receptor beta (Homo sapiens) (Q92731 whole entry, looked up, the tested form may be a part): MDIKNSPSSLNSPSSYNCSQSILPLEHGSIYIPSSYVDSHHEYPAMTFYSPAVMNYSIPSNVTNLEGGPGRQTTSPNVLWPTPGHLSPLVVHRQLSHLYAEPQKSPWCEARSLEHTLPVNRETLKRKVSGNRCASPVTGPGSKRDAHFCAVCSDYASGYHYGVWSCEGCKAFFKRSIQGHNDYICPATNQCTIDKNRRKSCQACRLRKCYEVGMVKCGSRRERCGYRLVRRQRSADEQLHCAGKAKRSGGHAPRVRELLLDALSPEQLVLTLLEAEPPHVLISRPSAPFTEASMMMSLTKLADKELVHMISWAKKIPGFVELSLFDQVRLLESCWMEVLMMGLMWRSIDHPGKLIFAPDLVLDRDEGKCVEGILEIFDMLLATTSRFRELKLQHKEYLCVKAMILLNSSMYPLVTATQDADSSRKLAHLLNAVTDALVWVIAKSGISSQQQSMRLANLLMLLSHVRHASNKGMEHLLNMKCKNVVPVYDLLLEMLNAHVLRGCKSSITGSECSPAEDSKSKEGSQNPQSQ
Sequence of Bile acid receptor (Homo sapiens) (Q96RI1 whole entry, looked up, the tested form may be a part): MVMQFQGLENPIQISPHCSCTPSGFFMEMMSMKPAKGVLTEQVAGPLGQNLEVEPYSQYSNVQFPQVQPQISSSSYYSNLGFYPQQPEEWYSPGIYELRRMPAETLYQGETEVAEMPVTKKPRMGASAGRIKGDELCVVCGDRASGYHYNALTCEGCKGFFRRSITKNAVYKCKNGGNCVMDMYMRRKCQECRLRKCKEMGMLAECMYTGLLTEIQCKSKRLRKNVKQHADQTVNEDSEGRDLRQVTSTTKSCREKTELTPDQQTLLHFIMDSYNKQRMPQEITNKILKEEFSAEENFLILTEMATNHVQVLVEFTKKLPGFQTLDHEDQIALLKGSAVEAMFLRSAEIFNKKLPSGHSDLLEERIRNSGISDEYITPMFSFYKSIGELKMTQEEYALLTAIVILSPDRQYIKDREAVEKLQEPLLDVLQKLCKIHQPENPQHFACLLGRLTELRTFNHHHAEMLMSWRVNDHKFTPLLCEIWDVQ
Sequence of mouse Estrogen Receptor alpha (Era), Esr1 (gene 13982) (P19785 whole entry, looked up): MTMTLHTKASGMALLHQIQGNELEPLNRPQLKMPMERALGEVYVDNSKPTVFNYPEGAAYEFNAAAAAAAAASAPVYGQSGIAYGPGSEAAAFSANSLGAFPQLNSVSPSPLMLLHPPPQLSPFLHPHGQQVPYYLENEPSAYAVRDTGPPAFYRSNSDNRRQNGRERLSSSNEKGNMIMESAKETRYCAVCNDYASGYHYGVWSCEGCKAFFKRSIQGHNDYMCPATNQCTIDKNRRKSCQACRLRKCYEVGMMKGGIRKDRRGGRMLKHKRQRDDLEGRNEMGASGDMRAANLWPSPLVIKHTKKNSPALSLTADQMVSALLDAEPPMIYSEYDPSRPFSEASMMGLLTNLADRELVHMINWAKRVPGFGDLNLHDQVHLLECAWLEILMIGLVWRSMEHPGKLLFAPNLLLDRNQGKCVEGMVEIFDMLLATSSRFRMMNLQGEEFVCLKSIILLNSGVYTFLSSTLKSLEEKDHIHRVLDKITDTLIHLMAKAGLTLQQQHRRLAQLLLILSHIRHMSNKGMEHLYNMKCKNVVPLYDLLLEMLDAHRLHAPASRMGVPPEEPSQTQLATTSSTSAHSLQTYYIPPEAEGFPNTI
Sequence of human Norepinephrine Transporter (NET), SLC6A2 (gene 6530) (P23975 whole entry, looked up): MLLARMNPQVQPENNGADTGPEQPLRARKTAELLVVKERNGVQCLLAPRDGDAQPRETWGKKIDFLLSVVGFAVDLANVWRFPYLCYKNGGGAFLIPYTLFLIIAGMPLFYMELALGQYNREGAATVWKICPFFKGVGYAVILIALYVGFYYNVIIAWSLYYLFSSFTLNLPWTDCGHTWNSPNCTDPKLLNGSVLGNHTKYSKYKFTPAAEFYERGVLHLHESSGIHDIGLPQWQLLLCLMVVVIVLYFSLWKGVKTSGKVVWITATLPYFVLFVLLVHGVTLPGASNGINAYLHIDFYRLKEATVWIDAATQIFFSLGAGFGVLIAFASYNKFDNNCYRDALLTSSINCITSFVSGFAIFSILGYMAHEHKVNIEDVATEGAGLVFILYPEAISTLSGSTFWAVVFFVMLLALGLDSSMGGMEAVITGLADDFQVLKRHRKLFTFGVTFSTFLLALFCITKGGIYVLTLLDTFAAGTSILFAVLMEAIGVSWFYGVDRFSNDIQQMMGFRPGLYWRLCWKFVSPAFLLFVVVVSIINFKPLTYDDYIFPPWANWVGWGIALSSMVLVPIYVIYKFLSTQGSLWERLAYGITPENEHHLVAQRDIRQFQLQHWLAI
Sequence of Retinoic acid receptor RXR-alpha (Homo sapiens) (P19793 whole entry, looked up, the tested form may be a part): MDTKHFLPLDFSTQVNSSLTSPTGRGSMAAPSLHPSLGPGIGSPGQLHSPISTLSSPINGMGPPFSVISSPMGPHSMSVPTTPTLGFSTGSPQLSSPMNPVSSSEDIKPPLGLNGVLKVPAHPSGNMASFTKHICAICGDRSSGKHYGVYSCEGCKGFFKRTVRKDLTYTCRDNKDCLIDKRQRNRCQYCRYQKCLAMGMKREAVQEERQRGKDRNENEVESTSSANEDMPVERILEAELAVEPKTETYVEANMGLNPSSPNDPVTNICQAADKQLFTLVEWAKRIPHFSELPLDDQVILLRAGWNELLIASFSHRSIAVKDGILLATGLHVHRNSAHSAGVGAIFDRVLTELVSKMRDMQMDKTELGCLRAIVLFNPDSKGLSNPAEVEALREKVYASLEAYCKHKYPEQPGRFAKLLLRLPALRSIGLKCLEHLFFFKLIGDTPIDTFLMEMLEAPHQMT
Sequence of Agonist Androgen Response Element (ARE), AR (gene 367) (P10275 whole entry, looked up): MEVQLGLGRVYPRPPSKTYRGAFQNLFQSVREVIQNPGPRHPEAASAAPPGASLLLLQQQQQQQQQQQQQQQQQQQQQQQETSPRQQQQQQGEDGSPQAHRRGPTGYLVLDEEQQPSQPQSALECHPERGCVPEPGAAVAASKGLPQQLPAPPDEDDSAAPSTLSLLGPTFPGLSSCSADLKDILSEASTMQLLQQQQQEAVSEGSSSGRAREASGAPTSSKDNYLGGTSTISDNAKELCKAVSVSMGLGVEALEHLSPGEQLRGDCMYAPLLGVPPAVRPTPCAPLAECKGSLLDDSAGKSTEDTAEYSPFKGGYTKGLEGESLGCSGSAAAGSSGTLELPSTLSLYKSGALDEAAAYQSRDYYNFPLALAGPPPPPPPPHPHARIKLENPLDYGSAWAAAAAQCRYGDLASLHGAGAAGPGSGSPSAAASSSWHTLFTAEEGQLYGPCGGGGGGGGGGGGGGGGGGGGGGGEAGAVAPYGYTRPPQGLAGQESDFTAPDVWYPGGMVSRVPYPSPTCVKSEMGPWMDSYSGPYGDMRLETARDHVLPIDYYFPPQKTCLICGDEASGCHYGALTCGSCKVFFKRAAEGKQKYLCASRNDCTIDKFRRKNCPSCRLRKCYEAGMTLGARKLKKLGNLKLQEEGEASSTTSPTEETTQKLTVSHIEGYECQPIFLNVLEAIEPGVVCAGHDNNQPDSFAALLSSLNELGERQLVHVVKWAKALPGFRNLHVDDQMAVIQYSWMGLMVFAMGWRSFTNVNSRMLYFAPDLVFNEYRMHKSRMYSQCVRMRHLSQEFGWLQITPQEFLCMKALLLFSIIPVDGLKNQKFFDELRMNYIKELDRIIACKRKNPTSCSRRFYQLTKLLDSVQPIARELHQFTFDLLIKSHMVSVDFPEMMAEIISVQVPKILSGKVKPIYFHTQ

In the case of `COC(=O)Nc1cccc(OC(=O)Nc2cccc(C)c2)c1`, the result in [1], in [2] and in assay [3] was inactive.

In the case of `CCN(CCO)CCO`, the result in assay [1], in assay [4] and in assay [5] was inactive.

On to `C=CC(=O)[O][Sn]([CH2]CCC)([CH2]CCC)[CH2]CCC`, for which, in [6], the outcome was inactive.

In the case of `COC(=O)c1cc(Oc2ccc(Cl)cc2Cl)ccc1[N+](=O)[O-]`, the call in [6] was inactive.

Consider `CC1(C)[C@H](C(=O)O[C@H](C#N)c2cccc(Oc3ccccc3)c2)[C@@H]1/C=C(\Cl)C(F)(F)F`, for which the result in assay [7], in [1], in [8] and in [2] was inactive.

Consider `OCC(c1ccc(Cl)cc1)c1ccc(Cl)cc1`, for which, in assay [6], the result was inactive.

As for `O=C(NC(=O)c1c(F)cccc1F)Nc1cc(Cl)c(Oc2ncc(C(F)(F)F)cc2Cl)c(Cl)c1`, in assay [6], the outcome was inactive.

As to `C=CCN=C=S`, the outcome in assay [4], in [5], in assay [8] and in assay [3] was inactive.

In the case of `Nc1ccc(Br)cc1`, in [6], the compound was called inactive.

Take `Oc1c(Cl)cc(Cl)cc1Cl`: in [1], the compound was called inactive.

For `O=C(NC(=O)c1c(F)cccc1F)Nc1ccc(Cl)cc1`, the compound was classed as inactive in assay [1], in assay [4], in [5], in assay [8], in assay [2] and in [3].

One may read the AC50 as the concentration giving half of the maximal activity seen. With `CCOc1ccc(N)cc1`, the compound was called inactive in [1], in assay [4], in [5] and in [3]. Moreover, the AC50 in assay [2] is 46.8 µM (active).

As for `OCCN(CCO)CCO`, the compound was called inactive in [3].

Regarding `O=C(O)COc1ccc(Cl)cc1`, the call in assay [1], in [4], in assay [5] and in assay [3] was inactive.

Consider `BrCC(Br)c1ccccc1` (configuration not stated), for which, in assay [7], the compound was classed as inactive.

Take `Cc1cc(Cl)ccc1O`: the concentration at half-maximal activity (AC50) in assay [1] was 63.8 µM (active). Also, the result in [8], in assay [2] and in assay [3] was inactive.

In the case of `CCCSP(=S)(OCC)Oc1ccc(SC)cc1` (configuration not stated), the outcome in [1], in assay [4], in [5] and in [2] was inactive. In addition, in assay [8], the AC50 was 22.8 µM (active).

With `CN(C)C(=S)S`, the compound was classed as inactive in [1] and in [3].

On to `CNC(=O)O/N=C/C(C)(C)S(C)(=O)=O`, for which the AC50 in assay [9] is 0.623 µM (active). Also, the compound was called inactive in assay [1], in assay [4] and in assay [5].

Take `CCOC(=O)C(SP(=S)(OC)OC)c1ccccc1` (configuration not stated): the half-maximal activity concentration (AC50) in [7] was 9.9 µM (active).

Turning to `Clc1cccc(Cl)c1`, in assay [1], the outcome was inactive.

With `OCCCCO`, the result in assay [8], in [2] and in assay [3] was inactive.

For `O=S(=O)(Oc1ccc(Cl)cc1)c1ccc(Cl)cc1`, in assay [6], the compound was called inactive.

Take `O=c1[nH]c2ccccc2n1C1CCN(CCCC(c2ccc(F)cc2)c2ccc(F)cc2)CC1`: the call in [6] was inactive.

For the compound `CC(C)(C)c1cc([N+](=O)[O-])cc(C(C)(C)C)c1O`, the outcome in assay [6] was inactive.

For `CC(C)(C1CCC(O)CC1)C1CCC(O)CC1` (configuration not stated), the outcome in assay [6] was inactive.

For `O=c1nc(O)n(Cl)c(=O)n1Cl`, in [3], the outcome was inactive.

On to `CN(N=O)C(N)=O`, for which the outcome in assay [1] and in [3] was inactive.

For the compound `O=C(Cl)OCCOCCOC(=O)Cl`, the concentration at half-maximal activity (AC50) in [6] was 6.49 µM (active).

Turning to `Cc1cc(Cl)ccc1OCCCC(=O)O`, the compound was classed as inactive in [9], in [1], in assay [8], in assay [2] and in assay [3].

Consider `Cc1cc(C)cc(C)c1`, for which the compound was called inactive in assay [1] and in [3].
